PMC7862700, “An all-to-all approach to the identification of sequence-specific readers for epigenetic DNA modifications on cytosine”

Experiments:
Assay in all cases: DAPPL (digital affinity profiling via proximity ligation, sequencing); 10 mM Tris-HCl pH 7.5, 50 mM NaCl, 1 mM DTT, 4% glycerol, room temperature, 30 min; GST-TFs on glutathione beads, 16-mer random dsDNA library, 0.1% formaldehyde crosslink after washing; high values mean tight binding
FLI1 = molecular target: T1, FLI1 (Homo sapiens, UniProt Q01543 1-452); conditions: protein: recombinant; tags: N-terminal GST; dsDNA, one strand shown
T1 sequence: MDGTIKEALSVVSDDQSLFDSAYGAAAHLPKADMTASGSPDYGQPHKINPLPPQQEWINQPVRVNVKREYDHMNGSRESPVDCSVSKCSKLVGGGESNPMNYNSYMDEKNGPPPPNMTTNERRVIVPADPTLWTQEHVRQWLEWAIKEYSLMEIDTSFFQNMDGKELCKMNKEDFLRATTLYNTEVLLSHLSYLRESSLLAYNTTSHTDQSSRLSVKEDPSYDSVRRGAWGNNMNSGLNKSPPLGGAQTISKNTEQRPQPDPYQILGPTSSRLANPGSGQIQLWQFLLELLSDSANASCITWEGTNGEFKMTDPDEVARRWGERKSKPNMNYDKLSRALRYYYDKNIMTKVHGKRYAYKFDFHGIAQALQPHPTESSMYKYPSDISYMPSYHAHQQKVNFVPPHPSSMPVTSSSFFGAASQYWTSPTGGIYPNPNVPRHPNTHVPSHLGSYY
Procedure, shortened: (§1)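 Human transcription factors were made in yeast as GST fusions, captured on glutathione beads and barcoded with DNA. With a tag-only sample included, the pool was incubated with 200 nmole of a random double-stranded 16-mer DNA library in Tris/NaCl/DTT/glycerol buffer at room temperature for 30 min, then crosslinked with 0.1% formaldehyde after washing, ligated by proximity, amplified and sequenced. For binding signal, each hexamer's read frequency for a factor is divided by its frequency for the tag-only sample.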

ELK1 = molecular target: T2, ELK1 (Homo sapiens, UniProt P19419 1-428); conditions: protein: recombinant; tags: N-terminal GST; dsDNA, one strand shown
T2 sequence: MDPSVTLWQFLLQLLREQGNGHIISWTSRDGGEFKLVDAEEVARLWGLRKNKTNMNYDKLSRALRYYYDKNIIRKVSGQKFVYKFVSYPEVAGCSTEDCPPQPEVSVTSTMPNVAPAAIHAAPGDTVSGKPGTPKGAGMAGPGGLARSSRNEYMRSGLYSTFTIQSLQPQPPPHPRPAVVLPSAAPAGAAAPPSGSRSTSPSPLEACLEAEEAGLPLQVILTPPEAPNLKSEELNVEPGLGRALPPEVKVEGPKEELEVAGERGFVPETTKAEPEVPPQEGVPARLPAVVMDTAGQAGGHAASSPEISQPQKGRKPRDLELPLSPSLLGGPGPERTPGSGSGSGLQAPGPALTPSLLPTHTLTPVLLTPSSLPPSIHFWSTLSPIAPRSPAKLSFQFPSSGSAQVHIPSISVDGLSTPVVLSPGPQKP
Procedure, shortened: as §1

GABPA = molecular target: T3, GABPA (Homo sapiens, UniProt Q06546 1-454); conditions: protein: recombinant; tags: N-terminal GST; dsDNA, one strand shown
T3 sequence: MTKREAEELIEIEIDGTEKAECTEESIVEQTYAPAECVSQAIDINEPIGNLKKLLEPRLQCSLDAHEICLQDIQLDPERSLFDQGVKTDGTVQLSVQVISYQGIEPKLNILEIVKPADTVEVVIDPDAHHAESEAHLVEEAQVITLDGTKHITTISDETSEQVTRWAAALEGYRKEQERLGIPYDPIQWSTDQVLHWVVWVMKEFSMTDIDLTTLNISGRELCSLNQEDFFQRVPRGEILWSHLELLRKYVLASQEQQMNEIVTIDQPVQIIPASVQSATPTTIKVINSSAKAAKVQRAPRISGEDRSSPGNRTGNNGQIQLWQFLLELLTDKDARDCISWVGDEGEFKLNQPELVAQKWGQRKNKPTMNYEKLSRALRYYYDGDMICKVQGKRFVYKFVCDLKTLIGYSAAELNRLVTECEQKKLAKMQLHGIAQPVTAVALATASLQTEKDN
Procedure, shortened: as §1

ERG = molecular target: T4, ERG (Homo sapiens, UniProt P11308 1-479); conditions: protein: recombinant; tags: N-terminal GST; dsDNA, one strand shown
T4 sequence: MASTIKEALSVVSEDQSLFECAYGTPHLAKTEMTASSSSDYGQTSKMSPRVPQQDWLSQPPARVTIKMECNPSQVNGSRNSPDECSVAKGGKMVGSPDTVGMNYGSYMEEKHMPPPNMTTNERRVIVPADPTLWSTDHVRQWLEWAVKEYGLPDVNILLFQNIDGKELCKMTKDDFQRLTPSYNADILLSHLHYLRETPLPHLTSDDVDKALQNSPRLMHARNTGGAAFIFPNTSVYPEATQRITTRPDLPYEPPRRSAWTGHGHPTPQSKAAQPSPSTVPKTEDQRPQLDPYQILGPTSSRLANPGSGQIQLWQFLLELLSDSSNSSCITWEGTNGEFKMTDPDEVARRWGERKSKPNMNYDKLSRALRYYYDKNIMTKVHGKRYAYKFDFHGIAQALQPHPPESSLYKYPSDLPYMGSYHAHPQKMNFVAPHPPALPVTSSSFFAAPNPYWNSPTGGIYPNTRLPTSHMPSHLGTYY
Procedure, shortened: as §1

ELF1 = ELF1 (Homo sapiens, UniProt P32519 1-619); conditions: protein: recombinant; tags: N-terminal GST; dsDNA, one strand shown
Procedure, shortened: as §1

EHF = molecular target: T5, EHF (Homo sapiens, UniProt Q9NZC4 1-300); conditions: protein: recombinant; tags: N-terminal GST; dsDNA, one strand shown
T5 sequence: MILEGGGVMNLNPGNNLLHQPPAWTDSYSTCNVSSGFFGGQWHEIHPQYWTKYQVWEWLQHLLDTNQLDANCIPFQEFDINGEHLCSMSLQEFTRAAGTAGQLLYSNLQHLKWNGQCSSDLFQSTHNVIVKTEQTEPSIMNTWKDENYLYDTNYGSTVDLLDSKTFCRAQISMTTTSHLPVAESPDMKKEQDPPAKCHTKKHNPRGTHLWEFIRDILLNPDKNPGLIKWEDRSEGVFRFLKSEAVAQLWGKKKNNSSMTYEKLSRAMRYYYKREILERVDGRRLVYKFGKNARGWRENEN
Procedure, shortened: as §1

SPI1 = SPI1 (Homo sapiens, UniProt P17947 1-270); conditions: protein: recombinant; tags: N-terminal GST; dsDNA, one strand shown
Procedure, shortened: as §1

SPIB = SPIB (Homo sapiens, UniProt Q01892 1-262); conditions: protein: recombinant; tags: N-terminal GST; dsDNA, one strand shown
Procedure, shortened: as §1

ELK3 = molecular target: T6, ELK3 (Homo sapiens, UniProt P41970 1-407); conditions: protein: recombinant; tags: N-terminal GST; dsDNA, one strand shown
T6 sequence: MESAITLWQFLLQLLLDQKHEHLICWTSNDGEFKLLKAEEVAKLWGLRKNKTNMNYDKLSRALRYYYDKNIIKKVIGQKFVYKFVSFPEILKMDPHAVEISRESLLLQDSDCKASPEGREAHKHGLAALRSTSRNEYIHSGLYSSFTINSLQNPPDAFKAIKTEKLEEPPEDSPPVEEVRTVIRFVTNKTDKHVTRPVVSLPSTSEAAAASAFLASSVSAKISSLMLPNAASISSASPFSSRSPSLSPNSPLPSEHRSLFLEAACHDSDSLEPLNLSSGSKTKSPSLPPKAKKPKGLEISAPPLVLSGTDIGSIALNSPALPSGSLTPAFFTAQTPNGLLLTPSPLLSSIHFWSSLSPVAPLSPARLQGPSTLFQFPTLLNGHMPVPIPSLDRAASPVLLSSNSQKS
Procedure, shortened: as §1

ETV5 = ETV5 (Homo sapiens, UniProt P41161 1-510); conditions: protein: recombinant; tags: N-terminal GST; dsDNA, one strand shown
Procedure, shortened: as §1

HSF1 = HSF1 (Homo sapiens, UniProt Q00613 1-529); conditions: protein: recombinant; tags: N-terminal GST; chain copies: 3; dsDNA, one strand shown
Procedure, shortened: as §1

SPIC = molecular target: T7, SPIC (Homo sapiens, UniProt Q8N5J4 1-248); conditions: protein: recombinant; tags: N-terminal GST; dsDNA, one strand shown
T7 sequence: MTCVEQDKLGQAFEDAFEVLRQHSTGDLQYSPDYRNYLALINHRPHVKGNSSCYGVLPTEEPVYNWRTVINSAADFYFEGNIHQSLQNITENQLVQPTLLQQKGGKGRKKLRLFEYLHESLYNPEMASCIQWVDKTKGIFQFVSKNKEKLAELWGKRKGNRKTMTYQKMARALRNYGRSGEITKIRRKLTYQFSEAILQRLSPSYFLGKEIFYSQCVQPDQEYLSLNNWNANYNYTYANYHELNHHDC
Procedure, shortened: as §1

ELF4 = ELF4 (Homo sapiens, UniProt Q99607 1-663); conditions: protein: recombinant; tags: N-terminal GST; dsDNA, one strand shown
Procedure, shortened: as §1

ELK4 = molecular target: T8, ELK4 (Homo sapiens, UniProt P28324-2 1-405); conditions: protein: recombinant; tags: N-terminal GST; dsDNA, one strand shown
T8 sequence: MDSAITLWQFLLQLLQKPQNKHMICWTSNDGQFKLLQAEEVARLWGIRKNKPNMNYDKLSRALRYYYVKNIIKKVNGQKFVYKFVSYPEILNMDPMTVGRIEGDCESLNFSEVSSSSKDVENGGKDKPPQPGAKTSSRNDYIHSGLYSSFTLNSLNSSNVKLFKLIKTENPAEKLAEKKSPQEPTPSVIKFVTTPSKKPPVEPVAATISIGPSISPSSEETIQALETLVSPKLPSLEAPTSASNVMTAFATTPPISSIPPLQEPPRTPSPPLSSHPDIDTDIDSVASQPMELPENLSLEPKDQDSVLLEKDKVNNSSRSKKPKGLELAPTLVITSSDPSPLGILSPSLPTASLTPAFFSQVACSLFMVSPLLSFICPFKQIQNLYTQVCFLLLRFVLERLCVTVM
Procedure, shortened: as §1

ETV2 = molecular target: T9, ETV2 (Homo sapiens, UniProt O00321 1-342); conditions: protein: recombinant; tags: N-terminal GST; dsDNA, one strand shown
T9 sequence: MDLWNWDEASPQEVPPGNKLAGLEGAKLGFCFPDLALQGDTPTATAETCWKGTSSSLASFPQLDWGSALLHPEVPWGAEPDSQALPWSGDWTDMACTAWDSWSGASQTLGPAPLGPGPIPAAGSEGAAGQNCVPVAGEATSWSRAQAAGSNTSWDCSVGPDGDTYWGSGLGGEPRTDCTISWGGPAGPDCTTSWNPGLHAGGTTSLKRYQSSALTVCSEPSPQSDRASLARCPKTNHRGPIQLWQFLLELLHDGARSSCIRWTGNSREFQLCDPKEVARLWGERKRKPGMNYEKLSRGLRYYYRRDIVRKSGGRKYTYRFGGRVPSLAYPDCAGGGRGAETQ
Procedure, shortened: as §1

ELF3 = molecular target: T10, ELF3 (Homo sapiens, UniProt P78545 1-371); conditions: protein: recombinant; tags: N-terminal GST; dsDNA, one strand shown
T10 sequence: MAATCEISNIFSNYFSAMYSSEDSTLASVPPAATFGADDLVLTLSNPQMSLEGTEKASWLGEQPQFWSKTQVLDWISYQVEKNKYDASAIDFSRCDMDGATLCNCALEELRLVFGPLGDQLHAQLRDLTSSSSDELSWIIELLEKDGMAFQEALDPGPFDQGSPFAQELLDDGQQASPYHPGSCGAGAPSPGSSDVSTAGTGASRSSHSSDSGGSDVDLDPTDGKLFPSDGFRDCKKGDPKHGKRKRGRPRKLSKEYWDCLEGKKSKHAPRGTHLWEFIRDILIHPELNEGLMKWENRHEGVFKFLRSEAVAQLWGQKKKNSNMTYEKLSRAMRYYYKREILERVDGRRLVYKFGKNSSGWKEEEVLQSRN
Procedure, shortened: as §1

CRX = CRX (Homo sapiens, UniProt O43186 1-299); conditions: protein: recombinant; tags: N-terminal GST; dsDNA, one strand shown
Procedure, shortened: as §1

ETV1 = ETV1 (Homo sapiens, UniProt P50549 1-477); conditions: protein: recombinant; tags: N-terminal GST; dsDNA, one strand shown
Procedure, shortened: as §1

Sequence of ETV1 (P50549 whole entry): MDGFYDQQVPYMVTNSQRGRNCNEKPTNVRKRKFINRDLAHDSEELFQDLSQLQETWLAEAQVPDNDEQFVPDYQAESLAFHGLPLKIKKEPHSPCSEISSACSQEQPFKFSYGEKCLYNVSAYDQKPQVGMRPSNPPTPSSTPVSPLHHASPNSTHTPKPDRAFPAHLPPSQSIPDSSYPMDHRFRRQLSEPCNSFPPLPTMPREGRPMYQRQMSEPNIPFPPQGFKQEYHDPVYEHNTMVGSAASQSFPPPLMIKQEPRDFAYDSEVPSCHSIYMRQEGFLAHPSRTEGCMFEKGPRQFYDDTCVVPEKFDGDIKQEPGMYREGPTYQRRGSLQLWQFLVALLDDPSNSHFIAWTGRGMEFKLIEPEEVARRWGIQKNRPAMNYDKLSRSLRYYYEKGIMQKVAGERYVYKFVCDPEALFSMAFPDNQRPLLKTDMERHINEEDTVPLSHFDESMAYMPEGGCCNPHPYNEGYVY
Sequence of SPIB (Q01892 whole entry): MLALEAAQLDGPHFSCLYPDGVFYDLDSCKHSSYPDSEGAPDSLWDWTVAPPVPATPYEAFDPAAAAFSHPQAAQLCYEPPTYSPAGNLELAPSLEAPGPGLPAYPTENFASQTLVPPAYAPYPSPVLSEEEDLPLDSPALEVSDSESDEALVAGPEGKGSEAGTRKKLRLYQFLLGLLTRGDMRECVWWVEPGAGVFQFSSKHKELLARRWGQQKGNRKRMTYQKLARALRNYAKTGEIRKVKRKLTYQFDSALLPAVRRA
Sequence of HSF1 (Q00613 whole entry): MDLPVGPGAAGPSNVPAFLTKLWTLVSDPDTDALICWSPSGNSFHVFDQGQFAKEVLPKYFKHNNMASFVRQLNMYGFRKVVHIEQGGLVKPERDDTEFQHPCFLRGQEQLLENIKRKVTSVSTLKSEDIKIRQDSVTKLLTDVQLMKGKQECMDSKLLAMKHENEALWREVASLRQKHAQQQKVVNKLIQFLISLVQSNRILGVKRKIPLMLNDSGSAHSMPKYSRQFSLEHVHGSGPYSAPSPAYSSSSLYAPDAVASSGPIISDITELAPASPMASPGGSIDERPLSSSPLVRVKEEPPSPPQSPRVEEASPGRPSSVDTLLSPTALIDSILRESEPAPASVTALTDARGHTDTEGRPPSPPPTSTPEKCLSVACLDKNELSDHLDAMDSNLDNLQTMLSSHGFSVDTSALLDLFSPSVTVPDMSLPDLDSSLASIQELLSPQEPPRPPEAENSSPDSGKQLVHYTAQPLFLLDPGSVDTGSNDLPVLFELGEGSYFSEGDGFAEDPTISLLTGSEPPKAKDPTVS
Sequence of ELF4 (Q99607 whole entry): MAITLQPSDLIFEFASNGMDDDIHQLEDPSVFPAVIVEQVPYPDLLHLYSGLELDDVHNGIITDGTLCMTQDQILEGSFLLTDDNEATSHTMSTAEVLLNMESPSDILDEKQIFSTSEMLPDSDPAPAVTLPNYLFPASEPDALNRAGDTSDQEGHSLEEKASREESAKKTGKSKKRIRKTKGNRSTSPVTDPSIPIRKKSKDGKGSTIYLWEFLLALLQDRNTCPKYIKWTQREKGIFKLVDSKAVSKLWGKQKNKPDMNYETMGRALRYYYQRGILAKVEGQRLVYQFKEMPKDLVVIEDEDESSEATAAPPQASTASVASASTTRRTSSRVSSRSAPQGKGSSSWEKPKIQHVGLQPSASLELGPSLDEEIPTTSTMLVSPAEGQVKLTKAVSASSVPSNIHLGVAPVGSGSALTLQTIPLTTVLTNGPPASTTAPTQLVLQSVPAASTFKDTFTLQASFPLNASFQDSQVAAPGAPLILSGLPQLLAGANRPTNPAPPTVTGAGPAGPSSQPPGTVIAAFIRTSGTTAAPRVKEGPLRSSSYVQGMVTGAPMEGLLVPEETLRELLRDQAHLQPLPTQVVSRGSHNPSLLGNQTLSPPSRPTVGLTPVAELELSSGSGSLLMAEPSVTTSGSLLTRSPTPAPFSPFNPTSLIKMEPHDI
Sequence of ETV5 (P41161 whole entry): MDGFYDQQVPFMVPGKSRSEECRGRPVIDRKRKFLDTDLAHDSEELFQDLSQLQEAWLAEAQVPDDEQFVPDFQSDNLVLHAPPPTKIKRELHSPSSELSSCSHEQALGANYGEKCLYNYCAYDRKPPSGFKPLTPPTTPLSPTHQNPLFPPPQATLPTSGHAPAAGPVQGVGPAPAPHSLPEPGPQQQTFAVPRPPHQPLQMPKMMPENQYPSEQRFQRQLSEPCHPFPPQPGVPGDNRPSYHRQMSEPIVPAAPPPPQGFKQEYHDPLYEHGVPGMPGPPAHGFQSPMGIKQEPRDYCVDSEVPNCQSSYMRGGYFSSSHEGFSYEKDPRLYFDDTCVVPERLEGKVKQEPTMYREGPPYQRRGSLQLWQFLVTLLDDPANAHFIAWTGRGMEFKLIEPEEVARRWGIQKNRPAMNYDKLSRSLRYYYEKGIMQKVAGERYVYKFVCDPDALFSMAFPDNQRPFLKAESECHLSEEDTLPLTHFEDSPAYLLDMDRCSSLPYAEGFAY
Sequence of CRX (O43186 whole entry): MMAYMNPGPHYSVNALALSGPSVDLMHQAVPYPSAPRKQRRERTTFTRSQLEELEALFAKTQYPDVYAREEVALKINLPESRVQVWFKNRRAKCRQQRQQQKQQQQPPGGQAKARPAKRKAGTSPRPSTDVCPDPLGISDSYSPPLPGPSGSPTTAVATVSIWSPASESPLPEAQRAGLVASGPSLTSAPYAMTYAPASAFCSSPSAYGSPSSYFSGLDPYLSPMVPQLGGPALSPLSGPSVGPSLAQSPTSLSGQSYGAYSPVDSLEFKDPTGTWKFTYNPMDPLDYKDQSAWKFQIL
Sequence of ELF1 (P32519 whole entry): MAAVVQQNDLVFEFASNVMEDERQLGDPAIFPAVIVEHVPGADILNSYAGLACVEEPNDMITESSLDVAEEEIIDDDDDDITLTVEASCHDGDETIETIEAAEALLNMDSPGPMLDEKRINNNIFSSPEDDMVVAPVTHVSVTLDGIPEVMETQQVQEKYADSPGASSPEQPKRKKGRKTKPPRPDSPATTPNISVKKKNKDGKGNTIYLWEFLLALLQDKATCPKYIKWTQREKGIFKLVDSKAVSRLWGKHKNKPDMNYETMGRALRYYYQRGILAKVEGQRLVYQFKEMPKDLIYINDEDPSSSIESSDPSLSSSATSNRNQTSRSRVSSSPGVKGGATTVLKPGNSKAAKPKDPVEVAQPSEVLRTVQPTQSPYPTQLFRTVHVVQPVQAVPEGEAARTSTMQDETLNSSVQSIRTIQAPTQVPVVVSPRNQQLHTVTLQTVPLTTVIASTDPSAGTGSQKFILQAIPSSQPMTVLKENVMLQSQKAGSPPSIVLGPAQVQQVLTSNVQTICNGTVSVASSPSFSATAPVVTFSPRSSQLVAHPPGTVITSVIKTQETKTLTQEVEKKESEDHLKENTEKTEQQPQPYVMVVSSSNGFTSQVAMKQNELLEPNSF

Row | Sequence | binding signal (FLI1) | binding signal (ELK1) | binding signal (GABPA) | binding signal (ERG) | binding signal (ELF1) | binding signal (EHF) | binding signal (SPI1) | binding signal (SPIB) | binding signal (ELK3) | binding signal (ETV5) | binding signal (HSF1) | binding signal (SPIC) | binding signal (ELF4) | binding signal (ELK4) | binding signal (ETV2) | binding signal (ELF3) | binding signal (CRX) | binding signal (ETV1)
1 | TAATGT | 1.15 fold enrichment (6-mer frequency, TF over GST control) | 1.02 fold enrichment (6-mer frequency, TF over GST control) | 1.08 fold enrichment (6-mer frequency, TF over GST control) | 1.09 fold enrichment (6-mer frequency, TF over GST control) | 1.11 fold enrichment (6-mer frequency, TF over GST control) | 1.07 fold enrichment (6-mer frequency, TF over GST control) | 1.06 fold enrichment (6-mer frequency, TF over GST control) | 1.05 fold enrichment (6-mer frequency, TF over GST control) | 1.09 fold enrichment (6-mer frequency, TF over GST control) | 1.14 fold enrichment (6-mer frequency, TF over GST control) | 1.19 fold enrichment (6-mer frequency, TF over GST control) | 1.21 fold enrichment (6-mer frequency, TF over GST control) | 1.11 fold enrichment (6-mer frequency, TF over GST control) | 1.19 fold enrichment (6-mer frequency, TF over GST control) | 1.08 fold enrichment (6-mer frequency, TF over GST control) | 1.04 fold enrichment (6-mer frequency, TF over GST control) | 1.5 fold enrichment (6-mer frequency, TF over GST control) | 1.16 fold enrichment (6-mer frequency, TF over GST control)
2 | CTATTA | 1.18 fold enrichment (6-mer frequency, TF over GST control) | 1.05 fold enrichment (6-mer frequency, TF over GST control) | 1.06 fold enrichment (6-mer frequency, TF over GST control) | 1.07 fold enrichment (6-mer frequency, TF over GST control) | 1.09 fold enrichment (6-mer frequency, TF over GST control) | 1.12 fold enrichment (6-mer frequency, TF over GST control) | 1.1 fold enrichment (6-mer frequency, TF over GST control) | 1.13 fold enrichment (6-mer frequency, TF over GST control) | 1.04 fold enrichment (6-mer frequency, TF over GST control) | 1.14 fold enrichment (6-mer frequency, TF over GST control) | 1.3 fold enrichment (6-mer frequency, TF over GST control) | 1.07 fold enrichment (6-mer frequency, TF over GST control) | 1.14 fold enrichment (6-mer frequency, TF over GST control) | 1.09 fold enrichment (6-mer frequency, TF over GST control) | 1.13 fold enrichment (6-mer frequency, TF over GST control) | 1.03 fold enrichment (6-mer frequency, TF over GST control) | 1.76 fold enrichment (6-mer frequency, TF over GST control) | 1.14 fold enrichment (6-mer frequency, TF over GST control)
